The results in this text go back to ChEMBL document CHEMBL3988442, “University of Dundee, Small-Polar-MMV Screening Library” (2021).

Structures are written as SMILES. In all, about 67,000 compounds went through this assay and about 300 (0.45%) showed an effect of 50% or more. The entries come from a sample that favours strong results as a whole.

The target of the test is Polyketide synthase Pks13 (Mycobacterium tuberculosis (strain ATCC 25618 / H37Rv)) (UniProt I6X8D2). The test is described as follows: Mycobacterium tuberculosis Polyketide synthase 13 Thioesterase (PKS13). Further details: scale not given: in the data most compounds retested in dose-response had high values. It is filed as functional. The following applies: 30 µM.
Chain of Polyketide synthase Pks13 (Mycobacterium tuberculosis (strain ATCC 25618 / H37Rv)) (I6X8D2 whole entry): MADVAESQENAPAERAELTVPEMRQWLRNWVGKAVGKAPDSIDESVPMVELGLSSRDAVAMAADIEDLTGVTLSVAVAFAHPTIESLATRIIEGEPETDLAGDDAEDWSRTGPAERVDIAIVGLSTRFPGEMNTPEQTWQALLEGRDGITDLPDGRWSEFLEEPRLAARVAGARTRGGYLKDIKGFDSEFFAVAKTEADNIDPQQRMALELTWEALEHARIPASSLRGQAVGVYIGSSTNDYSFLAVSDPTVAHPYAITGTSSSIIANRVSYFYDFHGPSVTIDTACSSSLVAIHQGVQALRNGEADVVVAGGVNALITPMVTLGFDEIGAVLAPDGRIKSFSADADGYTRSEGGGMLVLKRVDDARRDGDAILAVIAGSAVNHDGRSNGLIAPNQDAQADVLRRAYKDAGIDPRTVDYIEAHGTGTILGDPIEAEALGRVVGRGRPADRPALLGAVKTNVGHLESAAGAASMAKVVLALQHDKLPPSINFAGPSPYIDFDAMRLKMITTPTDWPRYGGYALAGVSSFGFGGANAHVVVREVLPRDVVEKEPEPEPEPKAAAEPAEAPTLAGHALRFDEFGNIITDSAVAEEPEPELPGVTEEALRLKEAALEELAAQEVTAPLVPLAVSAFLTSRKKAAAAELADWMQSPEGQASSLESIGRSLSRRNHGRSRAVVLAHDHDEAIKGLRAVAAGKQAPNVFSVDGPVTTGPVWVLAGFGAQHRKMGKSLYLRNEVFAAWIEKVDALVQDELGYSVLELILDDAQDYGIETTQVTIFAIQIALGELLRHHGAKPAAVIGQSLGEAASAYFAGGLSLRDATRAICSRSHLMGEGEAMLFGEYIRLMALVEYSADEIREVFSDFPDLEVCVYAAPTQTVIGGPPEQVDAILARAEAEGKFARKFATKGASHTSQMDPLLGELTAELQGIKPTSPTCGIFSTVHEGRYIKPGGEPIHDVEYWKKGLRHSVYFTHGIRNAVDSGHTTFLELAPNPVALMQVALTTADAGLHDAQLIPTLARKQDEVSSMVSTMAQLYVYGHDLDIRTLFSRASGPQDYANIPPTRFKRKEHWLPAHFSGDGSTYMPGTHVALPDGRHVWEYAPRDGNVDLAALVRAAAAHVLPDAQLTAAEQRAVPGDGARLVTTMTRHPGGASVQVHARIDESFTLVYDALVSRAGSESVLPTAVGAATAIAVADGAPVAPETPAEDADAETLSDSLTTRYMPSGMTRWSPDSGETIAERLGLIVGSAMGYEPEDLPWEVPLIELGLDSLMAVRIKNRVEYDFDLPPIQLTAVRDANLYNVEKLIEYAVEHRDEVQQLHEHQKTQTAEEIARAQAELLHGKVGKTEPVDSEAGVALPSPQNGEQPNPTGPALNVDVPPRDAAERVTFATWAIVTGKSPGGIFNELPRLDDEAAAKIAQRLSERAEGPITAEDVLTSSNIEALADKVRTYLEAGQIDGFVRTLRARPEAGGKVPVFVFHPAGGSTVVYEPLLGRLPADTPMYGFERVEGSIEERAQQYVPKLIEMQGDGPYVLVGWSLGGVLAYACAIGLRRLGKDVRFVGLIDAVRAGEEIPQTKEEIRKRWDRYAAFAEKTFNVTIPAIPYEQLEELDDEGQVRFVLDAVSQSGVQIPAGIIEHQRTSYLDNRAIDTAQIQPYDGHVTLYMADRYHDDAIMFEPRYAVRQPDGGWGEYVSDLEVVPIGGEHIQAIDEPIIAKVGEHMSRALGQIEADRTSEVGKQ
Take `CC(C)c1n[nH]c(C(=O)Nc2ccccn2)c1Br`: the Percent Effect was -9.25%. Take `Cc1ccc(C)c(OC2CCN(C(=O)NCC(=O)N3CCCC3)CC2)c1`: the Percent Effect was -7.72%. The figure for `Cc1cc(CNC(=O)c2ccno2)c(C)o1` is -13.1%; for `N#Cc1ccc(C(=O)O)nc1/C=C/c1cccc(Br)c1` it is -10.3%. To `O=S(=O)(C1CC1)N1CCO[C@@H]2CN(Cc3ccco3)C[C@@H]2C1` belongs -22.6%; to `Cc1nnc([C@H]2C[C@H]3OCC[C@H]3N(S(=O)(=O)N(C)C)C2)o1`, -28.4%; to `Cn1cc(CN2C[C@H](Oc3ncccc3F)[C@H]3OCCC[C@H]32)cn1`, 4.64%.

Consider `COC(=O)NCC(=O)NCC(C)(C)c1cccc(C(F)(F)F)c1`, for which the Percent Effect was -4.12%. To `CCn1ncc2c1C(COCC1CC1)CN(C(=O)c1cccs1)C2` (stereo not drawn) belongs -31.9%; to `COc1ccccc1-c1nc(C(=O)N(C)C)n2ccncc12`, 11.7%; to `CCN1C[C@H]2CCN(C(=O)NC3CCCC3)CC[C@H]2S1(=O)=O`, -17.8%.

For `NC(=O)COc1ccc(CN2CC[C@@]3(O)CCCC[C@H]3C2)cc1Cl`, the Percent Effect is -1.23%. The figure for `COc1ccc(C2Nc3ccccc3NC3=C2C(=O)NC3)cc1OC` (stereo not drawn) is -7.87%; for `CC(C)Nc1nc2c(cc1C(=O)NCC1CC1)CCN(C)CC2` it is 90.8%. The figure for `CC(=O)N1CCC(NC(=O)c2cc(S(N)(=O)=O)ccc2C)CC1` is -0.331%. To `Cc1cccc(C(C)CNS(=O)(=O)CCCC#N)c1` (stereo not drawn) belongs 50.7%. For `CCC(=O)N1CCN(Cc2cnc(C)nc2)[C@H]2CS(=O)(=O)C[C@H]21`, the Percent Effect is -6.93%. With `CCNc1ncc(C(=O)N2CCc3c(nc(C)nc3N(C)C)C2)cn1`, the Percent Effect came out at 50.1%.

Consider `COCc1noc(-c2ccc(N(C)Cc3ncccc3C)nc2)n1`, for which the Percent Effect was 5.81%. On to `Cc1noc(C)c1CN1C[C@H](OCC2CCN(C)CC2)[C@H]2COC[C@H]21`, for which the Percent Effect was -13.4%. The figure for `Cc1cnc(N2CC[C@@H]3O[C@@H](COCC(=O)N(C)C)CC[C@@H]32)nc1` is -4.2%; for `CC(C)Nc1nc2c(cc1C(=O)NCC1CC1)CCNCC2` it is 51.7%. The figure for `CC(C)CN1C[C@H]2C[C@H](C(=O)NC3CCC3)[C@@H](C1)O2` is 8.3%.

For the compound `Cc1cc(CN2C[C@@H]3COC[C@@H](C(=O)N4CCCCO4)[C@@H]3C2)oc1C`, the Percent Effect was -7.51%. The figure for `CN(C)S(=O)(=O)c1ccc(-c2nc(C#N)c(NC(C)(C)C)o2)o1` is -2.58%; for `c1cncc(CN2CCN3C[C@H](Oc4cncnc4)C[C@H]3C2)c1` it is 0.84%; for `Cc1cnn(CC2CCCN2Cc2cc(=O)n3cc(C)ccc3n2)c1` (stereo not drawn) it is 99.9%.

With `CCc1cnc(N2C[C@H]3CCCC(N(C)Cc4ccccn4)[C@H]3C2)nc1` (stereo partly drawn), the Percent Effect is -25%.

For `CCc1ccc(CN2CCN(Cc3ncc[nH]3)[C@H]3CS(=O)(=O)C[C@H]32)nc1`, the Percent Effect was -7.95%. The figure for `CN1CC2(CCCN(Cc3nnc(-c4ccccc4)o3)CC2)OC1=O` (stereo not drawn) is -7.32%; for `CCS(=O)(=O)N1CCc2cc(C(=O)N(C)C)c(NCC3CC3)nc2CC1` it is -30.5%; for `Cc1noc(C)c1CCC(=O)NCC1(O)CCN(c2ccccn2)C1` (stereo not drawn) it is 1.81%. To `Cn1cncc1-c1nnc([C@H]2CCN(Cc3ncc[nH]3)C2)o1` belongs 61%; to `O=C([C@H]1COC[C@H]2CN(C3CCOCC3)C[C@H]21)N1CCCCO1`, -4.79%. To `Cc1ncc(CNCCO)c2cc(C(=O)c3ccc(Br)cc3)oc12` belongs -1.68%.

For `N#Cc1cc(C#N)c(SCC(=O)Nc2ccc(F)cc2)nc1N`, the Percent Effect was 65.2%.

On to `CS(=O)(=O)N[C@@H]1CN(Cc2ccccc2)C[C@@H]2CCCO[C@@H]21`, for which the Percent Effect came out at -27.1%. To `Cc1ccccc1-n1cc(CN(C)C[C@@H]2CCCN3CCCC[C@H]23)cn1` belongs -16.8%; to `N#Cc1cccc(N2CCCC(CO)(CCOc3ccccc3)C2)n1` (stereo not drawn), 132%; to `Cc1ccc(-c2cc(C(=O)NCCCc3csc(N)n3)[nH]n2)o1`, -10.8%. `Cc1nn(C)cc1-c1cc(C(F)F)n2nc(CCC(=O)O)nc2n1`: the Percent Effect was 16.4%. To `O=C(Nc1ccccc1)N1C[C@@H]2OCCN(C(=O)c3ccco3)[C@@H]2C1` belongs -42.5%; to `Cc1ncc(C(=O)OCC2CCN(c3ccccc3)C2)s1` (stereo not drawn), 39.2%. To `CCc1ccc(CN2C[C@H](OC)[C@H]3COC[C@H]32)o1` belongs -5.96%; to `CNc1ncc(CN(C)C(=O)c2cccc(Cn3cccn3)c2)cn1`, 118%. To `O=C(c1ccsc1)N1CCN2C[C@H](OCc3ccccn3)C[C@H]2C1` belongs -2.94%.

For `CCn1nnc(NCc2ccc(-c3ccc(Br)cc3)o2)n1`, the Percent Effect turned out to be 31.1%.

As to `CC(=O)c1ccc(N2CCCC(CO)(CCc3ccccc3)C2)nc1` (stereo not drawn), the Percent Effect amounted to 55.1%.

`Cc1ccoc1-c1nnc(CN2CCOC(Cn3cccn3)C2)o1` (stereo not drawn): the Percent Effect is -3.25%. For the compound `CCS(=O)(=O)CCN1CCC(N(C)Cc2noc(C(C)C)n2)C1` (stereo not drawn), the Percent Effect was -4.58%. To `CC(C)(C)c1cc(NC(=O)CN2CCC(N3CCNC3=O)CC2)on1` belongs 80.9%. The figure for `O=C1CC(c2ccc(F)cc2)c2snc(C(=O)O)c2N1` (stereo not drawn) is -1.41%. On to `CC(=O)c1ccc(N2CCC(CO)(CCOc3ccccc3)CC2)nc1`, for which the Percent Effect is 8.13%.
